Measurements taken from PubChem BioAssay (NCI).
This is part of a sample that, as a whole, favours compounds with a hit. Of some 83,000 tested, about 20% had one in any assay.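 Cell lines were cultured in 96-well plates, exposed to a single compound concentration, and assessed for percent growth 48 hours later.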 Activity calls are given as the source filed them. Rule for the calls: active = growth percent below 10; inactive = the rest.

Legend:
Assay in all cases: NCI-60 one-dose screen, 48 h (100 = growth as untreated, 0 = no growth, -100 = all killed)
Details in all cases: 10 µM unless noted
[1] = test system: SR leukemia
[2] = test system: RPMI-8226 leukemia
[3] = test system: OVCAR-8 ovarian
[4] = test system: OVCAR-5 ovarian
[5] = test system: OVCAR-4 ovarian
[6] = test system: SK-OV-3 ovarian
[7] = test system: IGROV1 ovarian
[8] = test system: OVCAR-3 ovarian
[9] = test system: HS 578T breast
[10] = test system: NCI/ADR-RES ovarian
[11] = test system: T-47D breast
[12] = test system: BT-549 breast
[13] = test system: MDA-MB-435 melanoma
[14] = test system: MCF7 breast
[15] = test system: HCT-116 colon
[16] = test system: HCC-2998 colon
[17] = test system: KM12 colon
[18] = test system: SW-620 colon

Measured: growth

CCCCCC(/C=N\NC(=S)N/N=C/C(=C/c1ccccc1)CCCCC)=C\c1ccccc1
inactive: [1] 56.2% | [2] 44.7% | [3] 64.4% | [4] 105% | [5] 56.2% | [6] 85.9% | [7] 64.1% | [8] 26.2% | [9] 73.8% | [10] 60.2% | [11] 83.9% | [12] 83.4% | [13] 81.6% | [14] 75.9% | [15] 53.3% | [16] 64.6% | [17] 66.7%

CCCCNC(=O)CC1=C(C)/C(=C/c2[nH]c(-c3ccc[nH]3)cc2OC)N=C1C
inactive: [2] 39.2% | [3] 20.5% | [4] 50.2% | [5] 39.7% | [6] 51.7% | [7] 49.2% | [8] 24.4% | [9] 43.1% | [10] 30.1% | [11] 32.6% | [12] 41.7% | [13] 20.2% | [18] 12.5% | [14] 22.3% | [16] 33.8% | [17] 13.4%
active: [1] -16.8% | [15] 3.1%

Cc1ccc2c(n1)C(=O)C(Br)=C(CC(C)C)C2=O
inactive: [1] 17% | [2] 53% | [3] 97.6% | [4] 102% | [5] 104% | [6] 101% | [7] 81.5% | [8] 53.1% | [9] 102% | [10] 98.4% | [11] 82% | [12] 99.4% | [13] 104% | [18] 64% | [14] 93.2% | [15] 61.6% | [16] 105% | [17] 99.3%

COC(=O)[C@@H](CCCCNC(=O)[C@]12CCC(C)(C)C[C@@H]1C1=CC[C@@H]3[C@@]4(C)C/C(=C/c5ccco5)C(=O)C(C)(C)[C@@H]4CC[C@@]3(C)[C@]1(C)CC2)NC(=O)[C@]12CCC(C)(C)C[C@@H]1C1=CC[C@@H]3[C@@]4(C)C/C(=C/c5ccco5)C(=O)C(C)(C)[C@@H]4CC[C@@]3(C)[C@]1(C)CC2
inactive: [1] 87.9% | [2] 100% | [3] 104% | [4] 108% | [5] 127% | [6] 106% | [7] 107% | [8] 115% | [9] 104% | [10] 112% | [11] 94.7% | [12] 106% | [13] 93.9% | [18] 112% | [14] 104% | [15] 100% | [16] 103% | [17] 103%

Nc1ncc(-c2ccc3ncnc(Nc4cccc(Cl)c4)c3c2)cn1
active: [6] -10% | [7] 5.88% | [11] -20.1%
inactive: [1] 33.6% | [2] 44.5% | [3] 46.8% | [4] 26.4% | [5] 70% | [8] 27.3% | [9] 16.4% | [10] 52.2% | [12] 46.5% | [13] 55.6% | [18] 91.4% | [14] 24.2% | [15] 66.4% | [16] 60.5% | [17] 67.5%

Cc1ccc(-c2nc(N3CCCNCC3)c3oc(-c4ccccc4)nc3n2)cc1
active: [1] -42.3% | [2] -49.1% | [3] -44.1% | [4] -87.3% | [5] -62.6% | [7] -85.3% | [8] -85.7% | [9] -29.8% | [10] -45.5% | [11] -67.5% | [13] -87.9% | [14] -74.7% | [15] -79.2% | [16] -92.1% | [17] -81.5%
inactive: [6] 95.5% | [12] 81.2%

O=C(O)c1ccc(-n2cc(/C=N/Nc3ccccc3)c(-c3ccc(F)cc3F)n2)cc1
inactive: [1] 72% | [2] 50% | [3] 53.3% | [4] 57.6% | [5] 80.4% | [6] 89.1% | [7] 52.6% | [8] 62.3% | [9] 68.6% | [10] 56.7% | [11] 35.4% | [12] 95.2% | [13] 45.9% | [18] 30.1% | [14] 41.6% | [15] 37.7% | [16] 81.1% | [17] 29.3%

COc1ccc(NC2=C(I)C(=O)c3ncccc3C2=O)cc1
active: [1] 6.66% | [2] 4.44% | [3] 8.5% | [4] -62.8% | [5] -88.3% | [7] -43.9% | [8] -10.1% | [9] -15.9% | [10] 0.698% | [11] -32.7% | [12] -6.34% | [13] -88.9% | [18] -60.6% | [14] -53.5% | [15] 2.09%
inactive: [6] 50% | [16] 47.6% | [17] 15.3%

C=CCN=c1sc2c(n1NC(=O)c1cc3ccc1CCc1ccc(cc1)CC3)C(=O)c1ccccc1C2=O
active: [1] -8.54% | [2] -27.7% | [3] 5.6% | [4] -65.7% | [5] -96.3% | [7] -20.5% | [8] -26.4% | [9] -9.43% | [10] -12.8% | [11] -3.21% | [12] -99.1% | [13] -93.5% | [14] -62.8% | [15] -32.4% | [16] -33.5% | [17] 6.04%
inactive: [6] 55.7%

Cc1cc(C)c2c(c1)N(C)c1ncnc(-n3cnc4cc(C)ccc43)c1CC2C (centres undefined)
inactive: [3] 17.1% | [4] 76.6% | [5] 61.5% | [7] 44.7% | [9] 25.1% | [10] 14.6% | [11] 28.8% | [12] 29.8% | [18] 21.4% | [14] 17.1% | [15] 11.1% | [16] 52.1% | [17] 22.7%
active: [1] 4.51% | [2] 9.87% | [6] 3.2% | [8] 8.19% | [13] 8.39%

Cc1ccccc1/C=C/C(=O)c1cccc(OCCCCOc2cccc(C(=O)/C=C/c3ccccc3C)c2)c1
inactive: [1] 74.4% | [3] 97.6% | [4] 103% | [5] 87.1% | [6] 107% | [7] 96.6% | [8] 104% | [9] 106% | [10] 99.1% | [11] 91.4% | [12] 111% | [13] 95% | [14] 41.5% | [15] 41.6% | [16] 93.4% | [17] 96.7%
active: [2] -6.51%

CC(O)(c1ccccc1)C(c1ccccc1)C1CCCCN1 (centres undefined)
inactive: [1] 101% | [2] 102% | [3] 101% | [4] 113% | [5] 97.9% | [6] 113% | [7] 80.5% | [8] 105% | [9] 107% | [10] 105% | [11] 94.2% | [12] 35.6% | [13] 99.1% | [14] 110% | [15] 97.3% | [16] 107% | [17] 104%

CS(=O)(=O)Nc1cc(-c2ccc3ncnc(Nc4ccc5c(cnn5Cc5cccc(F)c5)c4)c3c2)cnc1Cl
inactive: [3] 28.1% | [5] 26.4% | [10] 78.2% | [17] 13.9%
active: [1] 4.76% | [2] -24.4% | [4] 7.19% | [6] -17.7% | [7] -51.2% | [8] -5.45% | [9] -14.8% | [11] -24.6% | [12] -13.5% | [13] 8.98% | [14] 0.881% | [15] 4.08% | [16] 2.5%

O=C(Nc1nc(-c2ccc(Cl)cc2)nc2c1sc(=S)n2-c1ccccc1)C(F)(F)F
active: [5] -53.5% | [11] -14.8% | [15] 3.7%
inactive: [1] 19.9% | [2] 51.2% | [3] 27.1% | [4] 62.6% | [6] 25.2% | [7] 32.9% | [8] 16.8% | [9] 11.5% | [10] 32% | [12] 28.3% | [13] 50.6% | [14] 57.1% | [16] 68.4% | [17] 32.8%

CNc1nnc2n(-c3ccccc3)c(=O)c3cnn(-c4ccccc4)c3n12
inactive: [1] 65.2% | [2] 85.3% | [3] 95.7% | [4] 99.3% | [5] 107% | [6] 68.4% | [7] 94.8% | [8] 104% | [9] 97.4% | [10] 96.6% | [11] 37.1% | [13] 98.2% | [18] 105% | [14] 86.7% | [15] 77.7% | [16] 112% | [17] 87.4%

COc1ccc(C(=O)Nc2cccc(-c3cc(=O)c4c(OC)c(OC)c(OC)cc4o3)c2)cc1
inactive: [1] 28.6% | [2] 18.8% | [3] 57.9% | [4] 95.6% | [5] 62% | [6] 108% | [7] 53.9% | [8] 66.8% | [9] 42.9% | [10] 60.2% | [11] 45% | [13] 69.6% | [18] 88% | [14] 66.5% | [15] 47.8% | [16] 70.3% | [17] 46.3%
